CXXC DNA block: qHTS Fluorescence Polarization Assay for Inhibitors of MLL CXXC domain - DNA interaction; Histone-lysine N-methyltransferase 2A (Homo sapiens), Q03164; MLL-CXXC / FITC-HOXA9 DNA fluorescence polarization; Potency, µM (top dose mostly 115 µM), most hits filed as inhibitors; 290,000 tested, 0.037% active; AID 2662, 2010; active means well fitted inhibition curve with a large enough effect in the polarisation, with a control signal flat, not every such curve was filed as active; inconclusive means small, poorly fitted or top-dose-only effect, or effect the other way, or a change in a side signal; inactive means no such curve, though single readings can be large or run the other way; the % refers to the polarisation
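Purified MLL-CXXC (added from a 7 uM solution) was preincubated 5 min at ambient with pinned compounds in 50 mM Tris-HCl pH 7.5, 50 mM NaCl, 1 mM DTT, 0.05% BSA. Fluorescein-labeled HOX-A9 DNA (50 nM solution) followed, 30 min, then polarization read.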
Menin MLL FP FL: qHTS Assay for Inhibitors Targeting the Menin-MLL Interaction in MLL Related Leukemias: Competition With Fluorescein Labeled MLL-derived Peptide. FP activity change, % at 61.4 µM. Fluorescence polarization, fluorescein-MLL peptide displacement from menin. AID 1766, 2009. 290,000 tested, under 10 active; active means well fitted curve in the direction sought with a large enough effect in the polarisation, not every such curve was filed as active; inconclusive means small, poorly fitted or top-dose-only effect, or effect the other way, or a change in a side signal; inactive means no such curve, though single readings can be large or run the other way; the % refers to the polarisation
Tb PFK block: qHTS Assay to Find Inhibitors of T. brucei phosphofructokinase; T. brucei PFK, ADP-Glo luminescence; 330,000 tested, 0.17% active; Potency, µM (top dose mostly 57.5 µM), actives largely listed as inhibitors; ATP-dependent 6-phosphofructokinase (Trypanosoma brucei brucei), O15648; active means well fitted inhibition curve with a large enough effect; inconclusive means small, poorly fitted or top-dose-only effect, or effect the other way; further: nearly all actives have a fitted effect of over 60% in size
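ADP-Glo luminescence quantified ADP after 45 min at room temperature, with 1.25 nM T. brucei PFK, 0.1 mM ATP and 0.5 mM fructose-6-phosphate in pH 8.0 TEA buffer. qHTS titrations up to 57 µM; curves classified by quality.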
Menin-MLL TR inh: qHTS Assay for Inhibitors Targeting the Menin-MLL Interaction in MLL Related Leukemias: Competition With Texas Red Labeled MLL-derived Mutant Peptide; Menin + Texas Red MLL mutant peptide, fluorescence polarization; Potency, µM (top dose mostly 61.6 µM), usual class: inhibitors; 270,000 tested, 0.23% active; AID 1768, 2009; active means well fitted inhibition curve with a large enough effect in the polarisation, with a control signal flat, not every such curve was filed as active; inconclusive means small, poorly fitted or top-dose-only effect, or effect the other way, or a change in a side signal; inactive means no such curve, though single readings can be large or run the other way; the % refers to the polarisation
GoLoco inh red: qHTS Assay for Inhibitors of RGS12 GoLoco Motif Activity (Red Fluorophore) | Guanine nucleotide-binding protein G(i) subunit alpha-1 (Homo sapiens), P63096 | Gai1:RGS12 GoLoco peptide FP, rhodamine, 10 min | Potency, µM (top dose mostly 61.6 µM), most hits filed as inhibitors | 230,000 tested, 0.44% active | AID 880, 2007; active means well fitted inhibition curve with a large enough effect, not every such curve was filed as active; inactive means no such curve, though single readings can be large or run the other way; further: nearly all actives have a fitted effect of over 30% in size
Target sequence (P63096 whole entry, looked up): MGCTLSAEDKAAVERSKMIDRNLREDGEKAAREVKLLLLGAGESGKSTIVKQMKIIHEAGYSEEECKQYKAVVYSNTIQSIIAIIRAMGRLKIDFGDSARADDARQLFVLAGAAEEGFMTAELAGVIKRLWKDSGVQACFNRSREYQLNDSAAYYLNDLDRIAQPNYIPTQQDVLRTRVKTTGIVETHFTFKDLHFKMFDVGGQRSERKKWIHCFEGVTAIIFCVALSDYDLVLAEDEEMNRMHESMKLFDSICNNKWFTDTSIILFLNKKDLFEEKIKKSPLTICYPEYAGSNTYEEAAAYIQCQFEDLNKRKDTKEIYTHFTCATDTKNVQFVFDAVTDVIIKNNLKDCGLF
Numbers stand for hits; n = inactive; u = inconclusive; x = no result shown; ! = repeats disagree; [ ] = dose if it differs, or a comment. This is a sample that favours compounds with a hit; in the whole collection about 0.43% have one here.

SMILES	CXXC DNA block	Menin MLL FP FL	Tb PFK block	Menin-MLL TR inh	GoLoco inh red
O=C1C=CC2=C3c4cc(O)c(O)cc4C[C@@]3(O)COC2=C1	x	u	x	u	0.35µM
O=C(COc1ccc(Br)cc1)N1CCN(Cc2ccc3c(c2)OCO3)CC1	n	n	n	u	x
Fc1ccccc1Cn1c2[n+](c3ccc(C(F)(F)F)cc31)CCCCC2	n	n	n	n	n
CC[n+]1c(C)sc2sc3ccccc3c21	n	u	n	x	11µM
CO/N=C/c1ccc(OC)c(Oc2nc(OC)cc(OC)n2)c1	n	n	n	n	n
Cc1ccc(NC(=O)Cn2c(C)cc(C)c(C#N)c2=O)c(Cl)c1	n	n	n	u	n
COc1cc2c(cc1OC)[C@H](C)NCC2	x	n	x	n	n
Cc1cc(=O)oc2c(CN3CCC(C)CC3)c(O)c(Cl)cc12	u	u	u	n	22µM
CC1(C(=O)O)NCCc2cc(O)c(O)cc21 (configuration not stated)	x	x	x	x	n
CCCCN(CCO)CCCC	x	x	n	x	16µM
CCCC(=O)N(C1CC(C)C(C#N)(C#N)C1(C#N)C#N)N(C)C (configuration not stated)	n	n	n	x	11µM
CCN(CC)c1ccc(N=C2C(=O)Nc3ccccc32)cc1	n	n	n	22µM	x
CCCC/C=C/[C@H](c1ccccc1)[C@H](CO)Cc1ccc([N+](=O)[O-])cc1	x	n	x	n	x
CC[n+]1ccc(C[n+]2ccccc2)c2ccccc21	n	n	n	n	18µM
Oc1cc[c]([Hg][Cl])cc1	n	n	x	n	x
Cc1ccc2c(=O)c3cccc(CC(=O)O)c3oc2c1C	x	n	x	n	x
O=C(Nc1ccc(Cl)c(Cl)c1)Oc1ccc(NC(=O)c2ccco2)cc1	n	n	13µM	u	n
CN(C)c1cc(Nc2ccc(O)cc2)c([N+](=O)[O-])c2nonc12	n	n	n	x	n
CC[n+]1ccc(/C=C/c2ccc(N(C)C)cc2)c2ccccc21	u	n	n	u	n
COc1cc(OC)cc(-c2nnc3n2N=C(c2ccc(OC)cc2OC)CS3)c1	x	n	x	n	x
N#Cc1cccc(NC(=O)CSc2ccc3c4c(cccc24)C(=O)c2ccccc2-3)c1	u	n	n	n	11µM
NC(=Nc1ccc(Cl)cc1)c1ccccc1	n	n	n	n	n
Nc1ccc2c(c1)-c1ccccc1S(=O)(=O)N2	n	n	n	n	2µM
O=C(O)C1C2CCC(O2)C1C(=O)Nc1ccc(O)cc1 (configuration not stated)	n	x	n	32µM	16µM
Cc1ccn2c(Nc3ccc4c(c3)OCO4)c(-c3ccccn3)nc2c1	u	u	n	35µM	n
SMILES	CXXC DNA block	Menin MLL FP FL	Tb PFK block	Menin-MLL TR inh	GoLoco inh red
O=C1C(Cl)=C(Nc2ccc3cn[nH]c3c2)C(=O)c2ccccc21	u	n	u	x	7.9µM
CCOC(=O)c1cc2n(c1/N=C/N(C)C)-c1ccccc1C2=O	u	u	n	n	25µM
Nc1ncnc2c1c(I)cn2C1OC(CO)C(O)C1O (configuration not stated)	x	n	x	n	25µM!
CC[C@H](C)[C@H](NC(=O)[C@H](CO)NC(=O)[C@H](CC(C)C)NC(=O)[C@H](CO)NC(=O)[C@@H]1CCCN1C(=O)[C@H](CC(N)=O)NC(=O)[C@@H](N)CC(=O)O)C(=O)N[C@@H](CC(=O)O)C(=O)N[C@@H](CC(C)C)C(=O)N[C@H](C(=O)N[C@@H](Cc1ccccc1)C(=O)N[C@@H](Cc1cnc[nH]1)C(=O)N[C@@H](CC(C)C)C(=O)N[C@@H](CC(C)C)C(=O)N[C@@H](CCCNC(=N)N)C(=O)N[C@H](C(=O)N[C@@H](CC(C)C)C(=O)N[C@@H](CC(C)C)C(=O)N[C@@H](CCC(=O)O)C(=O)N[C@@H](CC(C)C)C(=O)N[C@@H](C)C(=O)N[C@@H](CCCNC(=N)N)C(=O)N[C@H](C(=O)N[C@@H](CCC(N)=O)C(=O)N[C@@H](CO)C(=O)N[C@@H](CCC(N)=O)C(=O)N[C@@H](CCCNC(=N)N)C(=O)N[C@@H](CCC(=O)O)C(=O)N[C@@H](CCCNC(=N)N)C(=O)N[C@@H](C)C(=O)N[C@@H](CCC(=O)O)C(=O)N[C@@H](CCC(N)=O)C(=O)N[C@@H](CC(N)=O)C(=O)N[C@@H](CCCNC(=N)N)C(=O)N[C@H](C(=O)N[C@H](C(=O)N[C@@H](Cc1ccccc1)C(=O)N[C@@H](CC(=O)O)C(=O)N[C@@H](CO)C(=O)N[C@H](C(N)=O)C(C)C)[C@@H](C)CC)[C@@H](C)CC)[C@@H](C)O)[C@@H](C)O)[C@@H](C)O	x	n	x	n	x
CCN(CC)Cc1c(O)c(Cl)cc2c(C)cc(=O)oc12	u	u	n	n	16µM
Cc1csc(NC(=O)CSc2nnc(NC(=O)COc3ccccc3)s2)n1	n	n	n	40µM	n
COc1ccc(CNc2ccnc(-c3c(C)noc3C)n2)c(OC)c1	x	n	x	n	n
COc1ccc2c3c(cccc13)C(=O)N(O)C2=O	u	n	n	n	n
CCC1(CCCC(=O)c2ccc(F)cc2)C(=O)NC(=S)NC1=O	n	n	n	n	2µM
C[C@H](CCCC(C)(C)O)[C@H]1CC[C@H]2[C@@H]3CC=C4C[C@@H](O)CC[C@]4(C)[C@H]3CC[C@]12C	n	n	x	n	x
COc1ccc(-c2cc(C3C4C=CCC(C)C4C(=O)N3Cc3ccccc3)ccc2F)cc1OC (configuration not stated)	x	n	x	u	x
N=c1oc2c3c4c(cc2cc1C(=O)Nc1ccccc1)CCCN4CCC3	u	u	n	n	4µM
COc1cc2c(cc1OC)CN(C(=O)/C=C/c1cc(OC)c(OC)c(OC)c1)CC2	u	n	n	10µM	x
CSC(=Nc1ccc(Cl)cc1)N[n+]1ccccc1	n	n	n	n	7.1µM
N#CCCCS(=O)(=O)c1nnnn1-c1ccc(Br)cc1	x	n	x	n	n
COC(=O)C1=C(C)N(Cc2ccccc2)[C@]23O[C@](C(=O)OC)(C(=O)N2C1c1ccccc1)C1CCCC(=O)C13 (some centres not stated)	x	n[11.7 µM]	x	n[11.7 µM]	x
CC(=O)N1CCOc2cc(S(=O)(=O)Nc3cccc(C(F)(F)F)c3)c(Cl)cc21	x	x	n	x	x
CNc1ccc(O)cc1	x	x	x	x	5.6µM
C[N+]1(CC2COC3(CCCCC3)O2)CCCCC1 (configuration not stated)	n	n	n	x	8.9µM
Cc1cc(O)c(C(C)C)cc1Cl	n	n	x	n	n
Cn1nnnc1SCC(=O)N1CCCCC1	n	n	n	n	x

Screening results (PubChem)
